Screen size: about 5,500 compounds; about 2,000 (36%) were called active. About 18% were inconclusive and are not listed. This is one part of the list. Unmarked numbers belong to inactive results. Cut-off read from the data, not from the text of the source: active = normalized growth mostly below about 0.91 (no sharp cut-off); inconclusive = no clear call, values can overlap the other calls; inactive = mostly above about 0.92.
Experiment: chemical genetic growth profiling, strain panel (AID 1159580);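 note: tested at 20 µM; growth read once vehicle control cultures reached saturation at 30 °C; 1 = growth at the plate median or of vehicle wells; lower values mean less growth of the strain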
Settings: S. cerevisiae deletion strains, growth OD

Structure (SMILES): C[C@]12CCC3C(CC[C@H]4C[C@H](OS(=O)(=O)O)CC[C@]34C)C1CCC2=O (some centres not stated)
- normalized growth (locus YAL021C, strain ccr4, stronger effect = lower value): 1.02
- normalized growth (locus YAL026C, strain drs2, stronger effect = lower value): 1.05
- normalized growth (locus YAL030W, strain snc1, stronger effect = lower value): 1.05
- normalized growth (locus YBL061C, strain skt5, stronger effect = lower value): 1.05
- normalized growth (locus YBR009C, strain hhf1, stronger effect = lower value): 1.06
- normalized growth (locus YBR023C, strain chs3, stronger effect = lower value): 1.05
- normalized growth (locus YBR171W, strain sec66, stronger effect = lower value): 1.08
- normalized growth (locus YBR231C, strain swc5, stronger effect = lower value): 1.06
- normalized growth (locus YBR279W, strain paf1, stronger effect = lower value): 1.03
- normalized growth (locus YCL011C, strain gbp2, stronger effect = lower value): 1.05
- normalized growth (locus YCL016C, strain dcc1, stronger effect = lower value): 1.04
- normalized growth (locus YCL061C, strain MRC1, stronger effect = lower value): 1.05
- normalized growth (locus YCL069W, strain vba3, stronger effect = lower value): 1.04
- normalized growth (locus YCR088W, strain abp1, stronger effect = lower value): 1.04
- normalized growth (locus YDL005C, strain med2, stronger effect = lower value): 1.06
- normalized growth (locus YDL040C, strain nat1, stronger effect = lower value): 1.04
- normalized growth (locus YDR001C, strain nth1, stronger effect = lower value): 1.04
- normalized growth (locus YDR069C, strain doa4, stronger effect = lower value): 1.05
- normalized growth (locus YDR137W, strain rgp1, stronger effect = lower value): 1.05
- normalized growth (locus YDR159W, strain sac3, stronger effect = lower value): 1.08
- normalized growth (locus YDR195W, strain ref2): 1.06
- normalized growth (locus YDR297W, strain sur2, stronger effect = lower value): 1.05
- normalized growth (locus YDR334W, strain swr1, stronger effect = lower value): 1.05
- normalized growth (locus YDR335W, strain msn5, stronger effect = lower value): 1.04
- normalized growth (locus YDR392W, strain spt3, stronger effect = lower value): 1.07
- normalized growth (locus YEL003W, strain gim4, stronger effect = lower value): 1.03
- normalized growth (locus YEL037C, strain rad23, stronger effect = lower value): 1.04
- normalized growth (locus YEL061C, strain CIN8 (second series), stronger effect = lower value): 1.05
- normalized growth (locus YER015W, strain faa2, stronger effect = lower value): 1.05
- normalized growth (locus YER016W, strain bim1, stronger effect = lower value): 1.04
- normalized growth (locus YER111C, strain swi4, stronger effect = lower value): 1.06
- normalized growth (locus YER155C, strain BEM2 (second series), stronger effect = lower value): 1.06
- normalized growth (locus YFR010W, strain ubp6, stronger effect = lower value): 1.05
- normalized growth (locus YGL167C, strain pmr1, stronger effect = lower value): 1.06
- normalized growth (locus YGL173C, strain kem1, stronger effect = lower value): 1.04
- normalized growth (locus YGL227W, strain vid30, stronger effect = lower value): 1.05
- normalized growth (locus YGL240W, strain doc1, stronger effect = lower value): 1.04
- normalized growth (locus YGL253W, strain hxk2, stronger effect = lower value): 1.04
- normalized growth (locus YHR013C, strain ard1, stronger effect = lower value): 1.12
- normalized growth (locus YHR027C, strain rpn1, stronger effect = lower value): 1.05
- normalized growth (locus YHR142W, strain chs7, stronger effect = lower value): 1.05
- normalized growth (locus YJL092W, strain hpr5, stronger effect = lower value): 1.05
- normalized growth (locus YJL095W, strain BCK1 (second series), stronger effect = lower value): 1.04
- normalized growth (locus YJL115W, strain asf1, stronger effect = lower value): 1.06
- normalized growth (locus YJL129C, strain trk1, stronger effect = lower value): 1.11
- normalized growth (locus YJL154C, strain vps35, stronger effect = lower value): 1.04
- normalized growth (locus YJL164C, strain tpk1, stronger effect = lower value): 1.05
- normalized growth (locus YJL166W, strain qcr8, stronger effect = lower value): 1.05
- normalized growth (locus YJL187C, strain SWE1, stronger effect = lower value): 1.05
- normalized growth (locus YKL160W, strain elf1, stronger effect = lower value): 1.03
- normalized growth (locus YKR026C, strain gcn3, stronger effect = lower value): 1.06
- normalized growth (locus YKR091W, strain srl3, stronger effect = lower value): 1.04
- normalized growth (locus YLL001W, strain dnm1, stronger effect = lower value): 1.05
- normalized growth (locus YLL026W, stronger effect = lower value): 1.05
- normalized growth (locus YLL041C, strain sdh2, stronger effect = lower value): 1.05
- normalized growth (locus YLR027C, strain aat2, stronger effect = lower value): 1.05
- normalized growth (locus YLR221C, strain rsa3, stronger effect = lower value): 1.05
- normalized growth (locus YLR258W, strain gsy2, stronger effect = lower value): 1.06
- normalized growth (locus YLR262C, strain YPT6 (second series), stronger effect = lower value): 1.04
- normalized growth (locus YLR320W, strain mms22, stronger effect = lower value): 1.06
- normalized growth (locus YLR342W, strain FKS1, stronger effect = lower value): 1.06
- normalized growth (locus YLR357W, strain rsc2, stronger effect = lower value): 1.06
- normalized growth (locus YLR370C, strain arc18, stronger effect = lower value): 1.05
- normalized growth (locus YLR384C, strain iki3, stronger effect = lower value): 1.05
- normalized growth (locus YML120C, strain ndi1, stronger effect = lower value): 1.05
- normalized growth (locus YMR058W, strain fet3, stronger effect = lower value): 1.04
- normalized growth (locus YMR125W, strain sto1, stronger effect = lower value): 1.05
- normalized growth (locus YMR129W, stronger effect = lower value): 1.05
- normalized growth (locus YMR205C, strain PFK2, stronger effect = lower value): 1.07
- normalized growth (locus YMR231W, strain pep5, stronger effect = lower value): 1.03
- normalized growth (locus YNL071W, strain lat1, stronger effect = lower value): 1.05
- normalized growth (locus YNL209W, strain ssb2, stronger effect = lower value): 1.04
- normalized growth (locus YNL248C, strain rpa49, stronger effect = lower value): 1.04
- normalized growth (locus YNL322C, strain KRE1 (second series), stronger effect = lower value): 1.04
- normalized growth (locus YNR049C, strain mso1, stronger effect = lower value): 1.05
- normalized growth (locus YOR001W, strain rrp6, stronger effect = lower value): 1.04
- normalized growth (locus YOR070C, strain gyp1, stronger effect = lower value): 1.06
- normalized growth (locus YOR080W, strain dia2, stronger effect = lower value): 1.07
- normalized growth (locus YOR083W, strain WHI5, stronger effect = lower value): 1.04
- normalized growth (locus YOR106W, strain vam3, stronger effect = lower value): 1.03
- normalized growth (locus YOR265W, strain rbl2, stronger effect = lower value): 1.08 [resistant] (active)
- normalized growth (locus YOR270C, strain vph1, stronger effect = lower value): 1.1
- normalized growth (locus YOR290C, strain snf2, stronger effect = lower value): 1.04
- normalized growth (locus YPL051W, strain arl3, stronger effect = lower value): 1.05
- normalized growth (locus YPL078C, strain atp4, stronger effect = lower value): 1.03
- normalized growth (locus YPL106C, strain sse1, stronger effect = lower value): 1.1
- normalized growth (locus YPL240C, strain hsp82, stronger effect = lower value): 1.04

— PubChem BioAssay AID1159580 (chemical genetic matrix, 2015)
